Assay outcomes (PubChem)
Only some compounds are listed: those with a hit (about 5.4% of all), similar ones and a draw of the others.
NR0B1 inh: NR0B1 (DAX1) inhibition; HEK293 Gal4-DAX1 luciferase reporter, luminescence; inhibition, % at 6.75 µM; 340,000 compounds, 0.99% hits; AID 504766;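 active means inhibition above the mean over all tested compounds plus 3 SD, cut at about 4.2% in these data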;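 further: 0% = DAX1-transfected cells with DMSO and 100% = empty-vector control cells with DMSO; inhibition shows as a rise in luminescence from relieved DAX1 repression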
Target sequence (P51843 207-470 limits assumed): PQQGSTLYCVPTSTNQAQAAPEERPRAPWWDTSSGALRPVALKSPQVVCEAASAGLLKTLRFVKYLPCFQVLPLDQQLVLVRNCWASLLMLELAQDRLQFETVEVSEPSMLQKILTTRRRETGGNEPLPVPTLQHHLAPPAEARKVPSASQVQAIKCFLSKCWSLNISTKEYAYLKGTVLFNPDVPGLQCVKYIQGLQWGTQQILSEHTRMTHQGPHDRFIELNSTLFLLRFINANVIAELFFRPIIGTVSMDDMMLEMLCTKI
HSF1 inh: HSF1 inhibition; NIH3T3-HGL HSE-luciferase, MG132-induced, luminescence 8 h; stronger effect = lower value; activity change, negative = inhibition, % at 7.5 µM (by protocol); 300,000 compounds, 0.77% hits; AID 2098;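 active means more than half of replicate wells show activity change below -50%, luminescence cut by over half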;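 further: luciferase reports HSF-1 transcriptional activity via heat shock element; 0% = median of DMSO wells and -100% = zero luminescence signal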
HSF-1 act: increases HSF-1 driven luciferase reporter signal | NIH3T3-HGL HSF-1 luciferase reporter, MG132, 8 h; 100% = twice DMSO control signal | activation, % at 9 µM | 300,000 compounds, 1.7% hits;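 active means mean replicate activation of at least 50% with a set share of replicates each reaching 50%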;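 further: 0% = median of the neutral control wells and 100% = twice that signal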
GAA850 FXN act: activators of GAA850 frataxin (FXN) promoter; HEK293 lucGAA850 FXN promoter luciferase reporter, 24 h; percent of 10 µM SAHA response; activation, % at 6 µM; 360,000 compounds, 0.56% hits; AID 540364;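 active means activation above the average of all compounds screened plus 3 SD, cutoff fixed separately per campaign, cut at about 7.5% in these data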;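 further: 0% = DMSO wells and 100% = 10 µM SAHA wells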
AHR act: activators of human aryl hydrocarbon receptor | AHR-responsive luciferase reporter cells, luminescence | activation, % at 5 µM | 320,000 compounds, 2.5% hits | AID 2796; in the data active means activation above about 47%;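 further: 0% = vehicle wells and 100% = reference agonist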
Numbers without * were called inactive; · = no result shown.

SMILES | NR0B1 inh | HSF1 inh | HSF-1 act | GAA850 FXN act | AHR act
c1ccc2c(c1)Cn1nc(Cc3nc4c(s3)CCCC4)nc1-2 | 4.4* | 6.7 | 35.5 | 2.7 | 11.7
CC(NC(=O)CCNC(=O)c1ccc(C(C)(C)C)cc1)c1ccccc1 (centres undefined) | -1.3 | · | · | -1.3 | 9.5
O=C(NCc1cccnc1)C(=O)NCC(c1ccco1)N1CCN(c2ccccc2)CC1 (centres undefined) | -0.9 | 41.1 | 80.2* | -0.5 | -4.3
CCN(CC(=O)Nc1cccc(OC)c1)CC(=O)Nc1ccc(Br)c(C)c1 | -1.1 | 26.1 | 55.0* | 0.5 | 9.2
COc1ccccc1CCNC(=O)C(=O)NCC1OCCCN1S(=O)(=O)c1ccc(F)cc1C (centres undefined) | -0.4 | 2.9 | 2.6 | -1.5 | 13.4
Cc1sc(N/N=C/c2cccs2)nc1-c1ccccc1 | -0.3 | 10.5 | 26.2 | 1.6 | 78.3*
CN(Cc1ccccc1)c1nc2c(c(=O)[nH]c(=O)n2C)n1CCCc1ccccc1 | -0.2 | 6.3 | 10.3 | 1.6 | 0.2
CCc1cc2c(=O)c(-c3nc4ccccc4[nH]3)coc2c(CN2CCCCC2C)c1O (centres undefined) | 4.6* | -2.9 | 1.5 | -0.7 | 0.3
O=C(NCc1ccncc1)c1ccccc1Nc1ccc(SC(F)F)cc1 | -0.8 | 5.0 | 13.5 | -2.4 | 13.2
CCN1CCN(CCCNC(=O)C2c3ccccc3C(=O)N(c3ccc(OC)cc3)C2c2ccc(OC)cc2)CC1 (centres undefined) | -0.6 | 2.8 | 5.2 | 0.9 | 0.0
O=C1c2ccccc2C(=O)N1CCc1csc(-c2cccc(Cl)c2)n1 | -0.7 | -33.4 | -50.9 | -0.2 | -6.8
CC(Sc1nncs1)C(=O)NC1CCCCC1C (centres undefined) | 0.1 | -3.5 | 2.8 | -1.8 | 0.1
COc1ccc(-c2nc(-c3ccc(Br)o3)no2)cc1OC | 0.9 | 30.0 | 56.7* | 1.5 | -3.0
CCOCC(=O)Nc1ccc([N+](=O)[O-])cc1Cl | · | 0.3 | -2.2 | 4.5 | -1.8
OCCC1CN(Cc2c(O)ccc3ccccc23)CCN1CCc1ccccc1 (centres undefined) | -0.3 | 167.2 | 215.6* | 0.0 | 20.1
CCCCNC(=O)c1c(CSc2ccc(Cl)cc2)noc1C(=O)NCc1ccccc1 | 2.3 | 6.2 | -2.0 | 2.0 | 5.1
Cc1cc2c3c(c1)C1(C(=O)N3C(C)(C)CC2C)C(C#N)=C(N)Oc2cc(O)ccc21 (centres undefined) | -0.4 | 23.7 | 67.1* | 0.1 | 5.7
Cc1ccc2nc(SCC3CCCCO3)[nH]c2c1 (centres undefined) | -2.3 | 4.7 | 15.6 | -1.8 | 50.8*
COc1ccccc1N=C1NC(=O)/C(=C/c2ccc(N(C)C)cc2)S1 | -2.4 | 11.5 | 19.8 | -1.4 | 65.4*
CC(O)(C#CCN1CCCCCC1)c1ccccc1 (centres undefined) | · | 3.0 | 2.8 | 0.5 | 65.9*
O=C(Nc1ccccc1)Nc1nnc(Cc2ccccc2F)s1 | 0.7 | 7.2 | 9.4 | -0.5 | 6.4
NC(=O)c1cc(-c2csc(-c3cccnc3)n2)ccc1O | 0.0 | 12.5 | 19.0 | -1.1 | 23.6
Cc1cc(C)c2c(CC(=O)N(CCC#N)Cc3cccnc3)coc2c1 | 0.2 | 1.3 | 10.5 | 1.5 | 0.5
CC(=O)c1ccccc1NCC(=O)Nc1ccc(C)cc1 | 0.1 | 13.0 | 24.1 | 1.1 | 19.0
O=C1CN(C(=O)CSc2nc(-c3ccccc3)cs2)c2ccccc2N1 | -1.0 | 16.4 | 47.6 | -0.1 | 58.2*
SMILES | NR0B1 inh | HSF1 inh | HSF-1 act | GAA850 FXN act | AHR act
CSC(=S)NCc1cccnc1 | -0.9 | -4.4 | 5.5 | -0.1 | -1.7
S=c1[nH]nc(-c2ccncc2)n1/N=C/C(Cl)=C\c1ccccc1 | -0.1 | 39.5 | 78.1* | 4.2 | 15.4
CCC(Cc1ccccc1)NC(=O)c1ccc2nc(N3CCOCC3)sc2c1 (centres undefined) | 0.2 | -3.9 | 0.9 | 0.1 | 58.9*
CCOc1cc(N2CCOCC2)c(OCC)cc1NC(=O)Cn1[nH]c(=O)c2ccccc2c1=O | 3.6 | -3.2 | 1.9 | -0.5 | 5.3
Cc1ccc2nc(NC(=O)c3cccs3)sc2c1 | -1.8 | · | · | -2.5 | 63.8*
Cc1ccnc(NC(=O)c2cccc(S(=O)(=O)Nc3ccc(C)cc3C)c2)c1 | -1.1 | · | · | -0.2 | 60.5*
Cc1ccc(C(=O)NNC(=O)Cn2ccc(C(F)(F)F)n2)o1 | -0.5 | -4.4 | -9.7 | 0.3 | 0.8
COC(=O)c1ccc(CSc2nc3ccccc3c(=O)n2CC(C)C)o1 | -0.4 | 36.3 | 71.5* | 4.5 | 1.1
Cc1ccn(CC(=O)N2CCCC(N3CCN(c4ccc(F)cc4)CC3)C2)n1 (centres undefined) | -0.3 | 19.0 | 66.8* | -1.8 | ·
CC1C2NC(=O)N(Cc3ccccc3)C1(C)Oc1ccccc12 (centres undefined) | 1.1 | · | · | 3.2 | 0.5
O=c1cc(-c2ccccc2Cl)oc2c(Br)ccc(O)c12 | 0.7 | 13.5 | 15.7 | -0.2 | 47.4*
CC(C)NC(=O)CSc1nc(-c2ccccc2)cs1 | 4.7* | 1.3 | -13.4 | 2.8 | ·
Cc1ccc(-c2ccc(=O)n(CC(=O)NCCN3CCCCC3C)n2)cc1 (centres undefined) | -0.5 | · | · | -1.7 | 0.4
CN1C(=O)C(C)(C)c2cc(S(=O)(=O)NCC3CCC(C(=O)NCc4ccccc4)CC3)ccc21 (centres undefined) | 0.1 | -1.0 | 15.8 | -3.0 | 0.9
CCOC(=O)c1csc(Nc2nc3ccc(F)cc3s2)n1 | 0.4 | 15.5 | 7.7 | 5.0 | 30.8
O=C(Nc1ccccc1)Nc1ccc(Br)c(Cl)c1 | -1.4 | -14.3 | -18.0 | -1.5 | 67.2*
CC(=O)c1sc(Nc2nc3ccc(F)cc3s2)nc1C | 0.5 | 54.6 | 81.9* | 2.6 | 65.4*
CN(C)C(=O)c1ccc2c(c1[N+](=O)[O-])C(=O)c1ccccc1C2=O | -0.6 | 14.3 | 21.2 | 2.4 | 12.1
O=C1c2cccc3c([N+](=O)[O-])ccc(c23)C(=O)N1c1ccccn1 | -1.9 | -67.6* | -68.4 | -5.0 | -1.5
CCCCn1c(N)c(N(CCOC)C(=O)C2CCN(c3ncnc4sc(C)c(C)c34)CC2)c(=O)[nH]c1=O | 0.4 | -4.0 | -22.6 | -0.2 | 0.0
COc1ccccc1C(=O)NCC(=O)NCCC(c1ccccc1)c1ccccc1 | -0.2 | · | · | -1.2 | -0.3
O=C(N/N=C(\c1ccccc1)c1cccnc1)c1cccc(F)c1 | -2.8 | 100.0 | 126.9* | 1.8 | 5.5
COc1ccccc1NC(=O)c1c(C)oc2c1CCCC2 | -0.1 | 4.6 | 27.6 | 0.8 | 60.3*
O=c1cc(-c2ccccc2Cl)oc2cccc(O)c12 | 1.1 | -5.2 | -3.5 | -1.0 | 4.8
COc1ccc(-c2ccc(C(=O)NCc3ccc(C(F)(F)F)cc3)c3occc23)c(C)c1 | · | · | · | 0.7 | ·
SMILES | NR0B1 inh | HSF1 inh | HSF-1 act | GAA850 FXN act | AHR act
CC(=O)Nc1ccc(NC(=O)CCc2c(C)noc2C)cc1 | 0.1 | · | · | 0.8 | ·
CC(=O)NC1CC2CCCC(C1)N2C(=O)Nc1cccc(C(C)=O)c1 (centres undefined) | 2.7 | · | · | 3.8 | ·
CN(CCC#N)C(=O)COC(=O)[C@H](Cc1ccccc1)N1C(=O)c2ccccc2C1=O | 2.0 | -3.8 | 1.9 | 0.5 | 53.6*
Cc1cc(C(=O)Nc2ccc(N3CCOCC3)c(Cl)c2)c(C)o1 | 4.2* | 13.9 | 21.6 | 1.3 | 2.5
Cc1ccc(OCCOCCOc2cccc3cccnc23)c(Br)c1 | 0.0 | 29.9 | 76.6* | 3.6 | 19.4
O=C(c1ccco1)N1CCN(c2ncnc3c(-c4ccc(Cl)cc4)nsc23)CC1 | 0.0 | -44.4 | -50.2 | -6.6 | 57.7*
O=C(Nc1ncc(Cc2ccc(SC(F)F)cc2)s1)c1ccccc1 | 0.6 | 15.4 | 21.2 | 1.9 | 37.6
CCOc1ccc(NC(=S)N(Cc2ccc(N(C)C)cc2)Cc2ccco2)cc1 | -0.8 | 15.0 | 20.6 | -0.7 | 2.8
